Reference: PMC4552634, “A New Set of Chemical Starting Points with Plasmodium falciparum Transmission-Blocking Potential for Antimalarial Drug Discovery” (PLoS ONE, 2015)
Like-named read-outs stand apart in the source and are kept apart here. The whole screen tested about 13,000 compounds, of which about 3,200 (25%) showed an effect of 50% or more. Some of the results follow.

Tested on: P. falciparum stage V gametocytes
Design: BacTiter-Glo ATP luminescence viability of purified stage V gametocytes in 384-well plates, per cent inhibition versus DMSO
Details: 48 h, 5 µM, inhibitor

Structure (SMILES)	% Inhibition [%]	% Inhibition (% Inhibition) [%]
O=C(NC1CCN(c2ccnc(Nc3ccc(F)cc3)n2)C1)c1cc2ccccc2s1 (stereo not drawn) [TCMDC-133599]	10.95	
COc1ccc(C(=O)Nc2ccc3nc(N4CCCCC4)cc(C)c3c2)cc1OC [TCMDC-124422]	4.122	
O=C(/C=C/c1ccc(Cl)c(Cl)c1)NCCCCN1CCCN(C(=O)Nc2ccc(C(F)(F)F)cc2)CC1 [TCMDC-135930]	-28.77	
O=C(Nc1cc(C(F)(F)F)cc(C(F)(F)F)c1)NC1CCC(CN2CCC(c3c[nH]c4ccccc34)CC2)CC1 (stereo not shown) [TCMDC-140180]		75.46
Cc1cnc(-c2ccc(NC(=O)c3coc4ccc(N5CC(C)N(C)C(C)C5)cc34)cc2)o1 (stereo not shown) [TCMDC-141361]	27.19	
CN1CCC(Oc2ccc(CN3CC[C@H](NC(=O)c4cc(F)cc(F)c4)C3)c3ccccc23)C1 (stereo partly drawn) [TCMDC-135275]	57.07	
Cc1ccc(S(=O)(=O)N(CCCN2CCN(C)CC2)Cc2csc(-c3ccc(CNCc4ccccc4)cc3)n2)cc1 [TCMDC-141602]	64.23	
Cc1cc(Nc2c(C(N)=O)cnc3cc(-c4ccoc4)ccc23)ccc1N1CCN(C)CC1.Cl [TCMDC-135441]	-28.97	
CSc1nc2nc(C)c(Cc3cccc(C(F)(F)F)c3)c(C)n2n1 [TCMDC-123763]	-63.49	
N=C(N)NCCN(Cc1ccccc1)c1ccccc1 [TCMDC-131837]	26.01	
CN1CCCN(Cc2ccc(-c3ccc(NC(=O)c4cccc(Cl)c4)cc3)cc2)CC1 [TCMDC-132591]	42.97	
NC1=NC2(CCCCC2)N(OCCCCCCc2ccccc2)C(N)=N1 [TCMDC-131605]	26.32	
COC(=O)C(c1ccc(NC(=O)[C@H](CC(C)C)NC(=O)OC(C)(C)C)cc1)c1ccc(NC(=O)[C@H](CC(C)C)NC(=O)OC(C)(C)C)cc1 [TCMDC-131874]	-21.29	
COc1ccc2c(=O)c(Br)c(C)[nH]c2c1 [TCMDC-137426]	72.62	
CCc1c(C)c2ccc3c(c2oc1=O)CN(CCc1ccc(F)cc1)CO3 [TCMDC-125082]	34.69	
O=C(Nc1ccccc1OC(F)(F)F)NC1CCC(CN2CCC(c3c[nH]c4ccccc34)CC2)CC1 (stereo not shown) [TCMDC-140203]		-4.21
Cc1nc(-c2ccncc2)sc1C(=O)Nc1ccc(Cl)cc1C(=O)Nc1ccc(Cl)cc1 [TCMDC-136515]	3.625	
O=C(C=Cc1cccc(Cl)c1Cl)NC1CCC(CN2CCC(c3c[nH]c4ccccc34)CC2)CC1 (stereo not shown) [TCMDC-139910]		41.2
N#Cc1ccc(NC(=NC2Cc3ccccc3C2)Nc2cccc(Cl)c2Cl)c(O)c1 [TCMDC-140223]	-11.72	
COc1ccc2nccc([C@@H](O)CN3CCC(NCc4ccc5c(c4)NC(=O)C(C)(C)O5)CC3)c2c1 [TCMDC-141097]	21.74	
CCNc1cc(C)nc(Nc2ccccc2)n1 [TCMDC-134006]	18.88	
O=C(/C=C/c1ccc(Cl)c(Cl)c1)N1CCN(C(=O)Nc2ccc(F)c(Cl)c2)CC1 [TCMDC-135942]	-48.62	

Structure (SMILES)	% Inhibition [%]	% Inhibition (% Inhibition) [%]
CC(Nc1nncc(-c2cccc(F)c2)n1)c1ccc(F)cc1 (stereo not drawn) [TCMDC-124683]	-23.73	
COCc1ccc(CN2CCC(C(=O)Nc3ccc(-c4nc5ccccc5[nH]4)cc3)CC2)o1 [TCMDC-124678]	-40.1	
CCCC(CNC(=O)c1cc2c(Cl)cc(Cl)cc2[nH]1)CNc1cc(=O)c2ccccc2[nH]1 (stereo not drawn) [TCMDC-140519]	-10.38	
Cc1cc(NC(=O)c2ccco2)ccc1OC1CCN(Cc2ccc(F)cc2)C1 (stereo not drawn) [TCMDC-133760]	22.57	
CCN(CC)CCN(Cc1ccc(-c2ccc(C(F)(F)F)cc2)cc1)C(=O)c1ccc(-c2ccc(C#N)cc2)cc1 [TCMDC-141556]	55.86	
CC1(C)CCC(C)(C)c2c1ccc(C1CCN(CCCCNC(=O)c3ccc(-c4ccc(C#N)cc4)cc3)CC1)c2OCC(N)=O [TCMDC-135627]	76.03	
CNCCCNCc1ccc(-c2ccc(F)c(Cl)c2)o1 [TCMDC-125237]	65.13	
CC(=O)N/N=C/[C@H](CCc1ccccc1)NC(=O)[C@H](CC(C)C)NC(=O)c1ccc(OCCN2CCOCC2)cc1 [TCMDC-135916]	2.96	
O=C(/C=C/c1ccc(C(F)(F)F)cc1)NCCCCCN1CCN(C(=O)Nc2ccc(F)c(Cl)c2)CC1 [TCMDC-136096]	8.329	
CO/C(=C\C=C\c1cc2cc(Cl)c(Cl)cc2[nH]1)C(=O)NCCCNC12CC3CC(CC(C3)C1)C2 [TCMDC-139077]	103	
O=C(N/C=N/c1cc([N+](=O)[O-])c(-c2cccnc2)n1-c1ccc(O)cc1)c1ccccc1 [TCMDC-125227]	-2.82	
O=C(/C=C/c1c(Cl)cccc1Cl)NC1CCC(CN2CCC(c3c[nH]c4ccccc34)CC2)CC1 (stereo not shown) [TCMDC-139858]		-12.84
COc1ccc2nccc([C@@H](O)CN3CCC(NCc4nc5c(cc4Cl)OCC(=O)N5)C(F)C3)c2c1 (stereo partly drawn) [TCMDC-141722]	15.19	
COc1cc2nc(N3CCC(CNC(=O)c4ccc(OC(F)(F)F)cc4)CC3)nc(N)c2cc1OC.O=C(O)C(F)(F)F [TCMDC-138211]	-26.96	
O=C(N[C@@H](CC1CCCCC1)C(=O)NCCN1CCCC1)c1ccc(O)c(-c2cccc(C(F)(F)F)c2)c1 [TCMDC-140811]	39	
Cc1noc(C)c1-c1ccc2c(Nc3ccccc3C(C)(C)C)c(C(=O)NCc3ccccc3)cnc2c1.Cl [TCMDC-136366]	-19.07	
O=C(/C=C/c1ccc(Cl)c(Cl)c1)NC1CCC(CN2CCC(c3c[nH]c4ccncc34)CC2)CC1 (stereo not shown) [TCMDC-140109]	103.5	
CCn1cc(-c2nc(-c3cc(OC)cc(OC)c3)no2)c(=O)c2ccccc21 [TCMDC-125155]	51.09	
CS(=O)(=O)N1CC2(CCN(CCC(NC(=O)/C=C/c3ccccc3)c3ccc(Cl)c(Cl)c3)CC2)c2ccccc21 (stereo not drawn) [TCMDC-141763]	8.889	
O=C(Nc1cc(C(F)(F)F)cc(C(F)(F)F)c1)NC1CCC(CN2CCC(c3c[nH]c4ccccc34)CC2)CC1 (stereo not shown) [TCMDC-140199]		-51.42
CCOc1ccc2nc(C)cc(NN=Cc3ccccc3F)c2c1 [TCMDC-142092]	61.8	
Oc1cc(Nc2ccnc3cc(-c4ccc(CN5CCCCC5)o4)c(Cl)cc23)c(Cl)cc1F [TCMDC-138470]	7.124	

Structure (SMILES)	% Inhibition [%]	% Inhibition (% Inhibition) [%]
CN1CCC(N2CCN(Cc3ccc(-c4cccc(-c5nc6ccccc6[nH]5)c4)cc3)CC2)CC1 [TCMDC-133881]	56.17	
NC(N)=Nc1nc(-c2cccc(NC(=O)Cc3ccccc3)c2)cs1 [TCMDC-139599]	13.87	
CC(=O)Nc1ccc(CNCCc2ccc(NC(=O)c3cc(Cl)cc(Cl)c3)cc2)cc1 [TCMDC-140678]	2.681	
COc1ccc(Nc2ncc(C#N)c(Nc3ccccc3C(N)=O)n2)cc1N1CCN(C)CC1 [TCMDC-134117]	-97.62	
O=C(CCNc1ccnc(NCC2CCCCC2)n1)Nc1ccccc1 [TCMDC-134707]	16.22	
FC(F)(F)c1ccc2nc(-c3ccc(-c4ccc(CNCc5ccccc5)cc4)cc3)[nH]c2c1 [TCMDC-132705]	55.9	
c1ccc(-c2cccc(-c3ccccn3)n2)nc1 [TCMDC-123985]	-15.75	
COc1ccc2nccc([C@@H](O)CN3CCC(NCc4cc5c(F)ccc(F)c5[nH]4)CC3)c2n1 [TCMDC-140749]	33.6	
O=C(CN1CCCCC1)Nc1ccc(Nc2nccc(NCC(O)c3ccccc3)n2)cc1 (stereo not shown) [TCMDC-136469]	-6.593	
CN1CCC(NCc2cccc(-c3ccc(S(=O)(=O)NCCc4ccccn4)c(F)c3)c2)CC1 [TCMDC-132220]	17	
O=C(/C=C/c1ccc(Cl)c(Cl)c1)NCCCCCCN1CCCN(C(=O)Nc2cccc(C(F)(F)F)c2)CC1 [TCMDC-135934]	13.78	
COc1cc(OC)c(NC(=O)Nc2ccnc3ccccc23)cc1Cl [TCMDC-139463]	15	
O=C(Nc1cc(Cl)ccc1-n1cncn1)C1(c2ccccc2)CC1 [TCMDC-125455]	2.448	
Fc1ccc2nc(-c3ccc(-c4ccc(CNCCN5CCNCC5)cc4)cc3)[nH]c2c1 [TCMDC-132866]	95.81	
COc1cc(Cc2cnc(N)nc2N)cc(OCC(C)(C)C(=O)O)c1OC [TCMDC-137887]	-9.297	
O=C(/C=C/c1c(Cl)cccc1Cl)NC1CCC(CN2CCC(c3c[nH]c4ccccc34)CC2)CC1 (stereo not shown) [TCMDC-139856]		7.287
Cc1cc(N(C)C)nc(Nc2ccc(NC(=O)c3ccccc3Cl)cc2)n1 [TCMDC-124722]	-1.9	
O=C(Nc1ccccc1OC(F)(F)F)NC1CCC(CN2CCC(c3c[nH]c4ccccc34)CC2)CC1 (stereo not shown) [TCMDC-140185]		-31.33
CN1CCC=C(C(=O)NCC(C)(C)c2nc(-c3ccc(Cl)c(O)c3)c(-c3ccncc3)[nH]2)C1 [TCMDC-140700]	-7.132	
Cc1cccc(CNc2nc(C)cc(NCCC(=O)NCCOc3ccccc3)n2)c1 [TCMDC-134884]	13.93	
